# Shown are actives, neighbours in structure and some others; about 1.8% of the full set was active somewhere.
# GSTO1 counter: counter-screen for RBBP9 inhibitors: inhibitors of human GSTO1. P78417. recombinant GSTO1, activity-based probe fluorescence polarization. inhibition, % at 5.96 µM. 300,000 compounds, 1.1% hits. AID 1974;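 active = inhibition above the campaign mean inhibition plus 3 SD, cut at about 35% in these data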;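 note: 0% = GSTO1-1 with DMSO and 100% = wells lacking GSTO1-1 enzyme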
# Target sequence (P78417 whole entry, looked up): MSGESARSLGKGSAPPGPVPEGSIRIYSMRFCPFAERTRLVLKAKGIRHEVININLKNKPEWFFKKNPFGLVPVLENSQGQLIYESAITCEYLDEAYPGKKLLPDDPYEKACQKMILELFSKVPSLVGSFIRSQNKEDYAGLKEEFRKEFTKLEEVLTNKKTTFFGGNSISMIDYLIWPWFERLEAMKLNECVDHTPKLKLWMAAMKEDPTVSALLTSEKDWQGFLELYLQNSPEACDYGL
# PME-1 primary: PME-1 (human) inhibition; AID 2130; inhibition, % at 5.9 µM; 320,000 compounds, 0.53% hits; recombinant PME-1, FP-Rh probe fluorescence polarization;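 active = inhibition above the campaign mean of all compounds plus 3 SD, cut at about 26% in these data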;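 note: competitive labeling of PME-1 active site by serine hydrolase directed probe; 0% = PME-1 with DMSO and 100% = wells lacking PME-1 enzyme; inhibitors block probe labeling so polarization falls and inhibition rises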
# Fam108B inh: counter-screen for RBBP9 inhibitors: inhibitors of mouse Fam108B; AID 1947; inhibition, % at 9.51 µM; 300,000 compounds, 0.33% hits; recombinant Fam108B, FP-Rh probe fluorescence polarization;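 active = inhibition above the screen mean inhibition plus 3 SD, computed separately per campaign, cut at about 18% in these data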;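 note: inhibitors lower polarization as less probe binds the enzyme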
# LYPLA2 inh: counter-screen for PME1 inhibitors: inhibitors of human LYPLA2; 320,000 compounds, 0.38% hits; O95372; recombinant LYPLA2, FP-Rh probe fluorescence polarization; inhibition, % at 5.9 µM;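 active = inhibition above the screen-wide mean plus 3 SD, limit set per campaign, cut at about 26% in these data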;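 note: 0% = LYPLA2 with DMSO and 100% = wells lacking LYPLA2 enzyme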
# Target sequence (O95372 whole entry, looked up): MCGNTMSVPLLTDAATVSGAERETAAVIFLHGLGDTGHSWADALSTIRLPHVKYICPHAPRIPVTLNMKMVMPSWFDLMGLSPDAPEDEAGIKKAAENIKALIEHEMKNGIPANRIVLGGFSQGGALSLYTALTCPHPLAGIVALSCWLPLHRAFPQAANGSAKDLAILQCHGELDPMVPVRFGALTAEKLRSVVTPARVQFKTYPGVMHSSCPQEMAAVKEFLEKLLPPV
# LYPLA1 counter: LYPLA1 (human) inhibition in PME1 counter-screen; recombinant LYPLA1, FP-Rh probe fluorescence polarization; inhibition, % at 5.9 µM; 320,000 compounds, 0.16% hits;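 active = inhibition above the mean of all tested compounds plus 3 SD, set per campaign, cut at about 14% in these data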;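 note: inhibitors block serine hydrolase probe labeling of LYPLA1 so polarization falls; 0% = enzyme with DMSO and 100% = wells lacking LYPLA1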
# PAD4 inh: PAD4 (human) enzyme inhibition; recombinant PAD4, RCA probe fluorescence polarization; 330,000 compounds, 0.41% hits; AID 485272; inhibition, % at 6.36 µM; Q9UM07;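 active = percent inhibition above a cutoff equal to the mean of all tested compounds plus 3 SD, cut at about 15% in these data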;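 note: 0% = PAD4 with RCA probe and DMSO and 100% = probe without PAD4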
# * marks the source's active call; other numbers are inactive results; nt = no result given; ! = repeats disagree.
SMILES,GSTO1 counter,PME-1 primary,Fam108B inh,LYPLA2 inh,LYPLA1 counter,PAD4 inh
O=C(CN1CCN(c2ccc(O)cc2)CC1)Nc1cc(S(=O)(=O)N2CCCC2)ccc1Cl,20,37*,3,3,2,0
Cc1ccc(N=Cc2nc(/C=C/c3cccc([N+](=O)[O-])c3)oc2O)cc1,8,27*,-1,3,-5,0
COC(=O)c1cc(S(=O)(=O)N2CCOCC2)c(Cl)cc1N1CCOCC1,2,-1,-2,1,0,-4
CN(C)C(=O)CSc1nc2ccc(N3C(=O)c4ccccc4C3=O)cc2s1,-3,-5,0,-5,-6,-1
N#C/C(=C/c1ccc(N2CCOCC2)o1)c1ccc(Cl)cc1,2,0,21*,6,5,-10
Cc1csc(NC(=O)CSc2nc(C(C)C)nc3ccccc23)n1,2,6,0,2,-3,1
Cn1ccnc1C(O)c1ccccc1 (configuration not stated),3,0,-1,4,1,1
N#C/C(=C(\O)c1cc(Cl)sc1Cl)c1nc2ccccc2[nH]1,0,35*,12,-2,0,-10
COc1ccc(-c2nc(-c3cccs3)c(-c3cccs3)[nH]2)cc1OC,3,13,10,-5,-3,1
CC(C)(C)c1ccc(OCC(=O)NNC(=S)NC(=O)c2ccccc2[N+](=O)[O-])c(Br)c1,5,2,3,27*,4,-7
Cc1ncc(CO)c(/C=N/NC(=S)Nc2ccc(Cl)c(Cl)c2)c1O,-9,27*,16,0,-7,2
CCCCC(=O)NC(c1ccccc1Cl)c1c(O)ccc2ccccc12 (configuration not stated),-1,45*,1,-3,-6,-1
Clc1ccc(-n2nnnc2CN2CCOCC2)cc1,2,-7,0,1,0,-3
CCC(C)(C)C1CCc2c(sc(NC(=O)c3ccccc3C(=O)O)c2C#N)C1 (configuration not stated),-34,27*,-2,4,2,-7
Cc1cc(O)c(C(C)C)cc1N=Cc1cc([N+](=O)[O-])ccc1O,27,-8,-3,1,-1,4
CC1(C)CC(=O)C=C(c2cccc3c2sc2ccccc23)C1,nt,-9,nt,-4,-3,-4
COc1ccc([C@H]2C(C(=O)O)=C[C@@H](CC3CCCC3)N2S(=O)(=O)c2ccc(C)cc2)cc1OC,nt,nt,nt,nt,nt,-1
CCCCn1c(NC(=O)c2ccc(F)cc2)c(C#N)c2nc3ccccc3nc21,67*,20,56*,61*,60*,70*
COC(=O)/C(=C(O)\C=C\c1ccccc1[N+](=O)[O-])c1nc2ccccc2[nH]1,4,29*,5,-10,-9,-1
O=C(COc1ccccc1F)NNC(=O)c1cccc(-n2cccc2)c1,-7,-5,4,2,-1,-1
Cn1c(=O)oc2cc(S(=O)(=O)NC3CCN(Cc4ccccc4)CC3)ccc21,37*,-8,-2,0,-2,-3
CCc1ccc(-n2nc3cc(C)c(N)cc3n2)cc1,36*,3,2,1,-2,-3
C/C=C/C=C/C(=O)N1CC[C@]23c4ccccc4N[C@H]4N(C)c5cccc6c5[C@]42CCN([C@H]6C2OC2(C)C)[C@H]13 (some centres not stated),37*,0,4,7,1,5
CC(=O)c1ccc(NC(=O)c2noc(C(C)C)c2[N+](=O)[O-])cc1,4,4,1,5,0,-1
CC1CCc2c(sc3[nH]c(=S)n(C)c(=O)c23)C1 (configuration not stated),-8,-1,1,-2,3,4
SMILES,GSTO1 counter,PME-1 primary,Fam108B inh,LYPLA2 inh,LYPLA1 counter,PAD4 inh
CC1CN(Cc2csc(-c3ccc(Cl)cc3)n2)CC(C)O1 (configuration not stated),2,-1,0,7,5,3
O=C(NCC1COc2ccccc2O1)C1CCC(CNc2c(N3CCCCC3)c(=O)c2=O)CC1 (configuration not stated),0,1,5,6,5,-2
CCN1/C(=C/C=C/c2sc3ccccc3[n+]2CC)Sc2ccccc21,-168,-296,-310,-291,-139,-112
COc1ccc(C)cc1NCc1cc(=O)oc2cc(-c3ccccc3)c(O)cc12,5,-5,-4,-1,2,-1
S=C(Nc1ccc(Cl)cc1)Nc1cccc2cnccc12,38*,3,2,10,-3,-2
COc1ccc(N2CC(C(=O)N[C@@H](CC(C)C)C(=O)NC3CCCC3)CC2=O)cc1 (some centres not stated),4,-2,-2,10,3,4
O=C(c1cc(COc2ccc(F)cc2F)on1)N1CC2C[C@@H]3CC1C[C@H](C2)C3,7,3,1,7,0,-1
Cc1cc(C)c2c(N)c(-c3nc4ccccc4[nH]3)sc2n1,4,29*,8,-5,-2,2
O=c1cc(CSc2nc(NCc3ccccc3)c3ccccc3n2)nc2ccc(Cl)cn12,42*,3,0,-4,-5,5
COc1ccc(/C=C/c2ccncc2)cc1,-3,-2,2,0,-1,1
Cc1cc(N(C)C)ccc1N=Nc1ccc2ncccc2c1,8,32*,11,12,7,1
O=C(c1ccc2c(c1)OCO2)C1CCCN(Cc2c(F)ccc(F)c2F)C1 (configuration not stated),-6,-6,-2,2,4,-1
Cc1cc(O)c(C(C)C)cc1NS(=O)(=O)c1ccccc1,-8,2,3,-3,-2,-1
O=C(CSc1ccc(Cl)cc1)c1ccco1,37*,2,11,7,-2,0
Cc1ccc(S(=O)(=O)N2CCN(C(=O)Cn3cnc4c3c(=O)n(C)c(=O)n4C)CC2)cc1C,nt,42*,nt,-3,1,-2
CSc1ccccc1C(=O)NCCCn1ccnc1,4,144*,-1,7,2,6
N#C/C(=C/c1ccc(N2CCCC2)c([N+](=O)[O-])c1)c1nc2ccccc2[nH]1,-3,29*,4,7,3,-2
O=S1(=O)Nc2c(ccc3cccnc23)-c2ccccc21,55*,5,-7,1,-1,-1
COc1ccc(/C=C/c2c(-c3ccc(OC)cc3)oc3cccnc23)cc1,1,27*,1,0,-3,0
COc1cccc(CNC(=O)CN2C(=O)COc3ccc(S(=O)(=O)N4CCCCC4)cc32)c1,-1,4,-5,4,-3,1
COc1cc2cc3c(N)c(C(=O)NCc4ccco4)sc3nc2cc1OC,-17,47*,17,1,-4,-6
CCC(=O)c1ccc(OCC(=O)NCCc2ccccn2)cc1,2,-3,1,0,3,-5
NC(=O)c1ccc(NC(=O)COC(=O)CNC(=O)c2sc3ccccc3c2Cl)cc1,nt,9,nt,6,0,0
Cc1ccc(NC(=O)CSc2nnc(-c3ccco3)c(-c3ccco3)n2)cc1,37*,0,10,-2,-4,-4

# From PubChem
